A selection: hits, their analogues and other compounds. The true share with any hit is near 4.8%.
Wee1 degr inh = blocks degradation of human Wee1 kinase; reporter increase, % at 5 µM; actives 1.2% (n = 220,000); HeLa Luc-Wee1K328M stability, luciferase luminescence; 100% = proteasome inhibitor MG132 effect;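 active = activation above the mean of all tested compounds plus 3 SD, set per screening run, cut at about 8.8% in these data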;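 note: cells exposed to compound for 20 h before luminescence read; 0% = DMSO alone and 100% = MG132 at 30 µM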
Target sequence (P30291 whole entry K328M): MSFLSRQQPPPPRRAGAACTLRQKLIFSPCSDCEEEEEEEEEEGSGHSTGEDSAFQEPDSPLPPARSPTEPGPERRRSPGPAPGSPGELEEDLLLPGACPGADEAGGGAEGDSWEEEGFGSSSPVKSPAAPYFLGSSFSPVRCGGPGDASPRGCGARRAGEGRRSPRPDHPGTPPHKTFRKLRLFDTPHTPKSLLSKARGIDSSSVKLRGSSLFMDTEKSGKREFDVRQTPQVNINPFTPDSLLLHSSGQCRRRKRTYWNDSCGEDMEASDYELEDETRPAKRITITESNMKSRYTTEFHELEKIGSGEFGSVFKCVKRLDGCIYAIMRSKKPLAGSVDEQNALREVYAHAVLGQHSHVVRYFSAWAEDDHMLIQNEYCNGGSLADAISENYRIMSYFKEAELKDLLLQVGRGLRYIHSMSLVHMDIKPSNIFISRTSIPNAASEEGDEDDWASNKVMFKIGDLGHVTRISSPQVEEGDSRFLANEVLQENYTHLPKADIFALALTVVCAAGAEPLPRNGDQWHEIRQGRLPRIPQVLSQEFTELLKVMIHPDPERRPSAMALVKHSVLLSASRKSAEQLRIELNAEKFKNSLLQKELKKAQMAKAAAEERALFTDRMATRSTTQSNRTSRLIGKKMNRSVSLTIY
APP 5UTR inh = APP translation inhibition. SH-SY5Y APP 5'UTR-luciferase reporter, luminescence. inhibition, % at 2 µM. actives 0.82% (n = 190,000). AID 1285;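 active = inhibition above a set limit, derived from the sample mean plus 3 SD, cut at about 45% in these data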
NF-kB expr up = raises NF-kB expression in human neuronal cells; NF-kB reporter expression; stronger effect = higher value; fold change at 12.5 µM; actives 1.6% (n = 190,000); in the data active = fold change above about 3.3
STAT1 act = increases IFN-gamma driven STAT1 reporter signal; NIH 3T3 STAT1-luciferase reporter, luminescence; 100% = IFN-gamma alone, no compound; activation (% of control), % at 5.5 µM; actives 2.6% (n = 200,000); AID 932;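 active = activation above the screen-wide mean activation plus 3 SD, cut at about 130% in these data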;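 note: raw ratio to IFN-gamma control signal so 100% means no change and 0% no light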
APP 5'UTR act = APP 5'UTR luciferase reporter activation; SH-SY5Y APP 5'UTR luciferase reporter, luminescence; zero percent = DMSO vehicle wells; activation, % at 2 µM; actives 1% (n = 190,000);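 active = activation above a set limit, based on mean plus 3 SD of controls, cut at about 140% in these data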
Hsp70 activator = Hsp70 transcriptional activation, primary screen. actives 0.04% (n = 200,000). activation, % at 10 µM. HeLa Hsp70 promoter luciferase reporter, luminescence; scaled: vehicle 0, proteasome-inhibitor control 100%;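 active = activation above the mean across all tested compounds plus 3 SD, cutoff set per campaign, cut at about 5.5% in these data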;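 note: 100% = MG132 at 30 µM as the positive control and 0% = DMSO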
STAT1 activ conf = confirmation of STAT1 signaling activators; NIH 3T3 STAT1-luciferase reporter, IFN-gamma potentiation, luminescence; 100% = IFN-gamma EC80 alone, no compound; activation (% of control), % at 5.7 µM; shares compounds with STAT1 act; actives 97% (n = 1,200); AID 1262;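 active = activation above a set limit carried over from the earlier primary STAT1 screen, cut at about 140% in these data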;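 note: simple ratio to median IFN-gamma plus DMSO wells so 0% means no light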
NFkB act STAT1ct = counter-screen for STAT1 activators: NF-kappaB activation; shares compounds with STAT1 act; HEK293T NF-kB luciferase reporter, TNF-alpha stimulated, luminescence; 100% = TNF-alpha with vehicle only; activation (% of control), % at 5.7 µM; actives 43% (n = 1,200); AID 1306;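 active = activation above the mean of solvent-only control wells plus 3 SD, set per campaign, cut at about 130% in these data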;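 note: TNF-alpha given at a submaximal dose yielding about 80% of full reporter signal; values are well signal over median control so 100% means no change and 0% no light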
STAT3 act STAT1c = activates human STAT3, counter-screen to STAT1 activators; shares compounds with STAT1 act; U3A cells STAT3-luciferase reporter, IL-6, luminescence; cells lack STAT1; 100 = IL-6 alone, no compound effect; activation (% of control), % at 5.7 µM; actives 46% (n = 1,200);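 active = activation above the solvent-only control well mean plus 3 SD, set per plate batch, cut at about 110% in these data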;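 note: 0% = no luminescence and 100% = median IL-6 plus DMSO wells; higher means more STAT3 reporter activation so hits are non-selective activators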
Active calls of the source: *; / = not tested or not shown.

SMILES | Wee1 degr inh | APP 5UTR inh | NF-kB expr up | STAT1 act | APP 5'UTR act | Hsp70 activator | STAT1 activ conf | NFkB act STAT1ct | STAT3 act STAT1c
Cc1ccc(NC(=S)c2ccc(N(C)C)cc2)cc1 | 8 | -150 | 3.5* | 170* | 150* | 0 | 201* | 129 | 102
Cc1cc(C(=O)CN2C(=O)NC3(CCCCC3)C2=O)c(C)n1Cc1ccco1 | 5 | -122 | 1.2 | 158* | 122 | 0 | 180* | 137* | 134*
COc1ccc(OCC(=O)Nc2cc(OC)cc(OC)c2)cc1 | 0 | 3 | 1.3 | 106 | -3 | 0 | / | / | /
CCN(CC)S(=O)(=O)c1ccc(N2CCOCC2)c(NS(=O)(=O)c2ccc(C)cc2)c1 | -2 | -4 | 1.1 | 98 | 4 | 0 | / | / | /
O/N=C/c1ccc(OCc2ccccc2F)c(Cl)c1 | 1 | -135 | 1.2 | 156* | 135 | 0 | 202* | 130 | 127*
Nc1nonc1-c1noc(COc2ccccc2Cl)n1 | 4 | -187 | 8.8* | 166* | 187* | 0 | 219* | 139* | 116*
O=C(NNC(=O)c1nn(-c2ccc(F)cc2)ccc1=O)Nc1cccc(Cl)c1 | 5 | / | / | / | / | / | / | / | /
O=[N+]([O-])c1ccc2cn(-c3ccccc3)nc2c1 | 2 | -141 | 1.3 | 152* | 141* | 0 | 196* | 135* | 99
CCCn1c(N)c(Sc2ccc(Cl)cc2)c(=O)n(CCC)c1=O | -3 | 0 | 0.9 | 100 | 0 | 0 | / | / | /
COc1ccc(CC(=O)Nc2cccc(-c3cn4ccccc4n3)c2)cc1 | 1 | 0 | 1 | 118 | 0 | 0 | / | / | /
O=C(CSc1nnc(-c2ccc(Cl)cc2)n1-c1ccccc1)N/N=C/c1ccccc1C(=O)O | -2 | 4 | 1.3 | 96 | -4 | 0 | / | / | /
O=C(Nc1cccc(Cl)c1N1CCOCC1)c1ccc([N+](=O)[O-])o1 | -4 | / | / | / | / | / | / | / | /
Nc1ccc(Nc2nc(-c3cccs3)cs2)cc1 | 1 | -311 | 1.7 | 160* | 311* | 0 | 168* | 142* | 102
CS(=O)(=O)N(Cc1ccc(C(=O)NN=C2CCCCCC2)cc1)c1ccccc1 | 1 | 4 | 1.3 | 103 | -4 | 0 | / | / | /
COc1ccccc1N(CC(=O)Nc1c(C)n(C)n(-c2ccccc2)c1=O)S(=O)(=O)c1ccc(C)cc1 | -2 | 13 | 1.1 | 101 | -13 | 0 | / | / | /
Clc1ccc(/C=N/Nc2ncnc3ccccc23)cc1Cl | 4 | / | 4.9* | 158* | / | 0 | 208* | 151* | 135*
O=[N+]([O-])c1ccccc1OCc1nc(-c2cccs2)no1 | 5 | -185 | 7.6* | 180* | 185* | 0 | 226* | 142* | 122*
COc1cccc(N/C=C/C(=O)c2ccc(Cl)cc2)c1 | -1 | -198 | 6.4* | 180* | 198* | 0 | 239* | 115 | 96
CC(C)(C)c1cccc(OCCCSc2ncccn2)c1 | 2 | -9 | 1.4 | 100 | 9 | 0 | / | / | /
COc1ccc(/C=C2\CCOC2=O)cc1 | -2 | -11 | 1.1 | 102 | 11 | 0 | / | / | /
O=C(Nc1ccc2c(c1)CCC2)c1cc2ccccc2o1 | 2 | -185 | 11* | 151* | 185* | 0 | / | / | /
Cc1cc(C)cc(Nc2ncc3c(n2)CC(c2ccco2)CC3=O)c1 (centres undefined) | -3 | -11 | 1.2 | 103 | 11 | 0 | / | / | /
CCCC(=O)Nc1nc(C)c(-c2csc(Nc3ccccc3OC)n2)s1 | -1 | 1 | 0.82 | 107 | -1 | 0 | / | / | /
Fc1ccc2nc(Nc3nc4cc5c(cc4s3)OCCO5)sc2c1 | 1 | -102 | 1.6 | 166* | 102 | 0 | 194* | 125 | 105
CC1=Nc2ccccc2NC(=O)C1Sc1nnc(C)s1 (centres undefined) | -2 | -16 | 1.3 | 102 | 16 | 0 | / | / | /
SMILES | Wee1 degr inh | APP 5UTR inh | NF-kB expr up | STAT1 act | APP 5'UTR act | Hsp70 activator | STAT1 activ conf | NFkB act STAT1ct | STAT3 act STAT1c
COc1ccc(NC(=O)c2ccccc2C)c(OC)c1 | 3 | 0 | 1.2 | 97 | 0 | 0 | / | / | /
CCSc1ncc(/C=N/Nc2ccc([N+](=O)[O-])cc2)n1C | 9.6* | -90 | 1.8 | 162* | 90 | 0 | 196* | 149* | 102
O=C(CCc1ccccc1)Nc1cccc(NC(=O)CCc2ccccc2)c1 | -1 | 12 | 0.82 | 96 | -12 | 0 | / | / | /
N#Cc1cc2c(nc1SCc1cccnc1)CCCCC2 | 1 | -24 | 1.6 | 97 | 24 | 0 | / | / | /
CC(C)c1ccc(NC(=O)N2CCc3ccccc3C2)cc1 | -4 | -86 | 3 | 156* | 86 | 0 | 148* | 131 | 120*
Cc1ccc(-c2c(C(=O)O)c(C(=O)O)c3n2CCC3)cc1 | -1 | -5 | 1.9 | 100 | 5 | 0 | / | / | /
COc1ccc2oc3cc(C)[n+]([O-])c(-c4ccc(Cl)cc4)c3c2c1 | -2 | 8 | 1.1 | 92 | -8 | 0 | / | / | /
C/C(=N\NC(=O)c1nn(C)c(C)c1Br)c1ccc(NC(=O)c2ccccc2F)cc1 | 6 | -112 | 1.3 | 156* | 112 | 0 | 123 | 118 | 89
Cc1ccc(Nc2nc3ccccc3s2)c(C)c1 | 7 | -168 | 6.4* | 182* | 168* | 0 | 220* | 109 | 98
O=S(=O)(c1cnc[nH]1)N1CCN(c2ccccc2)CC1 | 0 | 4 | 0.93 | 101 | -4 | 0 | / | / | /
CC(/C=N/NC(=O)c1cccs1)=C\c1ccco1 | 4 | -160 | 5.5* | 171* | 160* | 0 | 173* | 128 | 109
O=C(Cn1cnc2ccccc2c1=O)c1ccc(Cl)cc1 | 5 | -17 | / | 155* | 17 | 0 | 148* | 113 | 95
CC1(C)CC(=O)c2sc(NC(=O)C3COc4ccccc4O3)nc2C1 (centres undefined) | 0 | 10 | 1.6 | 110 | -10 | 0 | / | / | /
O=C(Nc1ccc2oc(-c3ccccc3)nc2c1)c1ccco1 | 4 | -178 | 5.1* | 168* | 178* | 0 | 202* | 134* | 107
CCSc1ncc(/C=N/Nc2ccccc2)n1C | 0 | -23 | 1.8 | 100 | 23 | 0 | / | / | /
CC(=O)Nc1nc(C)c(-c2csc(Nc3ccccn3)n2)s1 | 1 | -102 | 1.7 | 191* | 102 | 0 | 221* | 142* | 120*
